# From PubChem
# Sampled rows, rich in hits. Any-hit rate of the full collection: about 1.2%.
# RGS16-Gao – regulators of human RGS16-Galphao interaction | O15492+P09471 | bead-based flow cytometry RGS16-Galphao binding, fluorescence; actives lie on both sides | 220,000 compounds, 0.38% hits | binding response (% of control), % at 10 µM; call rule not given here;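 also: Galphao activated by GDP with aluminum fluoride before binding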
# Target sequence (O15492 whole entry, looked up): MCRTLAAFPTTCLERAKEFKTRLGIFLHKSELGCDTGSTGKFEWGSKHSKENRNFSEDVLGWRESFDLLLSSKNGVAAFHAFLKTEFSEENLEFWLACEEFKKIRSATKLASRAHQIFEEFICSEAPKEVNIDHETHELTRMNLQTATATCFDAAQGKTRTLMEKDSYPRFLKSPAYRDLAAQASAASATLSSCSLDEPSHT
# Target sequence (P09471 whole entry, looked up): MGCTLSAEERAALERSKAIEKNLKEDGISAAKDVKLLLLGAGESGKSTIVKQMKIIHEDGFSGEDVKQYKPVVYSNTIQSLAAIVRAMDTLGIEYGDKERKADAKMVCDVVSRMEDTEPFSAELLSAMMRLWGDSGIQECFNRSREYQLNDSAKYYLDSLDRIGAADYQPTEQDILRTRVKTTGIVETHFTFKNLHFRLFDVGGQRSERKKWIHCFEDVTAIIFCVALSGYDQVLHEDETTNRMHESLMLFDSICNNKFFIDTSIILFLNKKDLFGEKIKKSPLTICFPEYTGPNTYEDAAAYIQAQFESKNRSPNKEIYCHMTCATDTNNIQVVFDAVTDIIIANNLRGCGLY
# GSH fluor – compound fluoresces at 488/530 nm on GSH beads. GSH beads flow cytometry, compound fluorescence 488/530 nm; stronger effect = higher value. 190,000 compounds, 0.25% hits. AID 1776. fluorescence (KMESF) at 10 µM; in the data active = fluorescence above about 89;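 also: glutathione beads carrying GST-tagged Bcl family fusion proteins plus one bare bead set; values are compound well signal with DMSO vehicle wells as background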
# RGS4-Gao reg – human RGS4-Galphao interaction regulation. P09471. binding response (% of control), % at 10 µM. Multiplexed bead flow cytometry, RGS4-Galphao binding; actives lie on both sides. 220,000 compounds, 0.33% hits; in the data active = binding response below about 49% or above about 150%; inactive = in between;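 also: fluorescent Galphao activated with aluminum fluoride binding bead-coupled RGS4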
# Target sequence (P09471 whole entry, looked up): as above
# RGS8-Gao – human RGS8-Galphao interaction regulation; P09471; multiplexed bead flow cytometry, RGS8-Galphao binding; actives lie on both sides; response (percent of control binding), % at 10 µM; 220,000 compounds, 0.34% hits; AID 1423; in the data active = response below about 60% or above about 140%; inactive = in between;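 also: Galphao activated as the GDP aluminium fluoride complex binding bead-coupled RGS8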
# Avidin fluor – avidin bead compound fluorescence profile; Avidin beads, compound fluorescence 488/530 nm, flow cytometry; stronger effect = higher value; fluorescence (KMESF) at 10 µM; 220,000 compounds, 0.38% hits; in the data active = fluorescence above about 47
# RGS7-Gao – modulates binding of RGS7 to human Galphao; Multiplexed bead flow cytometry; actives lie on both sides; binding response (% of control), % at 10 µM; 220,000 compounds, 0.35% hits; AID 1439; in the data active = binding response below about 49% or above about 150%; inconclusive = no clear call, values can overlap the other calls; inactive = in between;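 also: fluorescent Galphao held in activated GDP-AlF4 state binding bead-coupled RGS7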
# Numbers without * were called inactive; ? = inconclusive; / = no result given; [ ] = another dose, or the depositor's remark.
SMILES,RGS16-Gao,GSH fluor,RGS4-Gao reg,RGS8-Gao,Avidin fluor,RGS7-Gao
CN1CC(=O)N(CC(=O)Nc2ccc3c(c2)CCC3)C1=O,104.0,20,101.3,101.3,5,97.9
OCCC1CN(Cc2nc3c(s2)CCCC3)CCN1CCc1ccccc1 (configuration not stated),101.5,17,99.1,99.0,5,102.9
CCCN(CCC)C1CC(=O)N(Cc2ccccc2)C1=O (configuration not stated),103.8,19,103.0,102.6,58*,113.5
CC(C)(C)C1CCc2sc(C(=O)NNC(=O)CCl)cc2C1 (configuration not stated),101.5,10,101.0,100.3,6,108.0
CCCOc1ccc(OCCOCCN2CCc3ccccc3C2)cc1,104.6,64,100.2,99.2,13,99.1
CC(NC(=O)c1c(Cl)cnn1C)C1CCCO1 (configuration not stated),108.5,/,101.7,105.8,6,?
CC1CCN(S(=O)(=O)c2ccc3c(c2)oc(=O)n3CC(=O)N2c3ccccc3CC2C)CC1 (configuration not stated),143.5,21,93.0,106.9,56*,91.4
Cc1ccccc1N/C(SCc1ccc(Cl)cc1)=C(/C#N)C(=O)NCc1ccco1,104.1,24,107.5,100.5,115*,140.2
COc1cc(OC)cc(C(=O)N2CCN(C(=O)COc3ccc4ccccc4c3)CC2)c1,109.6,39,97.4,101.5,6,93.6
CC(C)N(CC(N)=O)C(=O)c1sc2cc(F)ccc2c1Cl,90.8,9,96.5,94.9,18,91.7
COc1ccc(C(O)Cn2cc([N+](=O)[O-])nc2C)cc1 (configuration not stated),100.7,/,105.9,100.6,6,?
CCOC(=O)c1ccc(Cl)c(NC(=O)c2cccnc2)c1,101.3,25,102.6,100.4,11,102.8
CC(C)Cn1c(=O)c2c(nc3n2CCCN3CCc2ccccc2)n(C)c1=O,52.2,257*,97.9,86.3,5,96.2
O=C(CSc1nnc(-c2c[nH]c3ccccc23)o1)N1CCCCC1,97.5,24,101.2,101.8,57*,114.9
COC(=O)c1ccc(Oc2ccc(C(F)(F)F)cn2)cc1,99.6,13,98.3,99.9,9,?
CNC(=O)c1cccc2cccc(Sc3ccccc3C(=O)O)c12,99.2,/,102.9,100.0,3,?
O=C(NC1CCCCC1)C(c1ccco1)N(C(=O)c1csnn1)C1CCCC1 (configuration not stated),26.0,30,35.8*,27.8*,3,29.2*
Nc1nonc1/C(=N/O)N1CCN(CCO)CC1,100.9,261*,101.5,98.4,9,97.6
COc1ccc(N2CCN(C(=O)COc3ccc4ccccc4c3)CC2)cc1,103.6,17,104.7,102.7,53*,105.8
COc1cccc(C(=O)Nc2c(C)n[nH]c2C)c1,118.6,17,117.4,104.6,55*,116.5
CCOC(=O)Nc1cc(C)ccc1OC,92.4,27,101.8,94.2,51*,141.6
COc1ccc(NC2(c3ccc(Cl)cc3)C(=O)c3ccccc3C2=O)cc1,100.3,8,98.5,101.4,10,100.0
COc1ccc(C(CC(=O)Nc2nccs2)n2cccc2)cc1 (configuration not stated),101.4,12,105.0,102.0,49*,107.3
Cc1cc(=O)oc2cc(OCC(=O)N3CCOCC3)ccc12,30.2,122*,94.4,78.6,2,89.6
CC(=O)c1cccc(NC(=O)C(=O)Nc2cccc3ccccc23)c1,102.5,11,100.5,100.5,13,102.3
SMILES,RGS16-Gao,GSH fluor,RGS4-Gao reg,RGS8-Gao,Avidin fluor,RGS7-Gao
O=C(N/N=C/c1ccc(Br)s1)c1c[nH]c2ccccc12,86.4,9,98.7,95.9,2,99.8
CCn1c(C)nc2cc(C(=O)N/N=C/c3ccccc3)ccc21,97.8,23,97.7,101.4,13,96.7
CN(C)CCCN(CCCN(C)C)C(=S)Nc1ccc(S(=O)(=O)N2CCOCC2)cc1,100.4,/,100.1,98.8,9,?
CCOc1ccc(N2C(=O)CC(SCCN)C2=O)cc1 (configuration not stated),103.2,267*,100.5,100.0,6,99.4
Cc1onc(-c2ccccc2)c1CNS(=O)(=O)c1cccc(Br)c1,103.9,/,99.6,101.5,2,?
Cc1ccc(NC(=O)C(C)NC(=O)OCc2ccccc2)cc1C (configuration not stated),103.1,/,102.7,104.2,7,?
Cc1ccc2c(c1)CCCN2C(=O)c1ccncc1,101.8,29,102.5,96.7,131*,142.6
CS(=O)(=O)N(Cc1ccccc1)c1ccc(C(=O)NCCSCc2ccco2)cc1,103.0,88*,91.8,100.4,6,95.8
O=C(NC1=NCCS1)c1sc2cc(Cl)cc(Cl)c2c1Cl,110.2,8,102.6,100.8,25,105.3
CCOC(=O)C1CC(C)=C(C)CC1C(=O)O (configuration not stated),101.4,/,100.8,99.3,2,?
C=CCN(C(=O)CSC1=NC(=O)CN1C(C)=O)c1nc(C)c(-c2ccccc2)s1,102.0,17,106.9,106.7,10,101.9
CC(C)c1ccc2oc3nc(N)c(C(=O)O)cc3c(=O)c2c1,97.3,67,96.7,95.8,8,98.4
COc1ccc(CNCCSc2nnnn2C)c(OC)c1OC,107.2,13,104.1,105.3,13,107.2
CCc1nc2sc(C)c(C)c2c(=O)n1CCO,141.5,28,129.9,104.5,52*,120.4
CCn1nc(C)c(CNCc2cn[nH]c2-c2cc3ccccc3o2)c1C,98.7,/,93.3,98.3,5,?
C=CCNC(=O)c1ccc(Cn2c(=S)[nH]c3cc4c(cc3c2=O)OCO4)cc1,100.7,16,101.1,99.6,47*,106.9
CCCCN(C(=O)CSc1nnc(Nc2ccccc2)s1)c1c(N)n(CCC)c(=O)[nH]c1=O,109,8,102,105,25,103
COc1ccc2ccccc2c1CN1CCN(Cc2ccccc2)CC1,100.0,11,101.7,101.4,8,100.0
COc1ccc(CC2(CO)CCN(S(=O)(=O)c3sccc3C)CC2)cc1,112.0,25,98.2,104.7,7,104.3
Cc1cc(C(=O)N2CCN(C(c3ccccc3)c3ccccc3)CC2)no1,133.1,50,120.1,103.8,52*,116.9
Cc1ccc(C(=O)Nc2ccc(CC(=O)O)cc2)o1,97.4,254*,97.1,100.0,6,97.7
